Screens: PubChem, several laboratories
CYP2C19 inhib = inhibitors of human CYP2C19; AID 778; inhibition, % at 5 µM; 21% of 96,000 active; CYP2C19 Supersomes, luciferin-H EGE luminescence, 30 min; P33261;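 active = CYP2C19 inhibition above a set limit at 5 µM in the primary screen, cut at about 50% in these data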;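 note: plate controls were negative control wells for no effect and 2.5 mM tranylcypromine positive control for full effect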
Target sequence (P33261 whole entry, looked up): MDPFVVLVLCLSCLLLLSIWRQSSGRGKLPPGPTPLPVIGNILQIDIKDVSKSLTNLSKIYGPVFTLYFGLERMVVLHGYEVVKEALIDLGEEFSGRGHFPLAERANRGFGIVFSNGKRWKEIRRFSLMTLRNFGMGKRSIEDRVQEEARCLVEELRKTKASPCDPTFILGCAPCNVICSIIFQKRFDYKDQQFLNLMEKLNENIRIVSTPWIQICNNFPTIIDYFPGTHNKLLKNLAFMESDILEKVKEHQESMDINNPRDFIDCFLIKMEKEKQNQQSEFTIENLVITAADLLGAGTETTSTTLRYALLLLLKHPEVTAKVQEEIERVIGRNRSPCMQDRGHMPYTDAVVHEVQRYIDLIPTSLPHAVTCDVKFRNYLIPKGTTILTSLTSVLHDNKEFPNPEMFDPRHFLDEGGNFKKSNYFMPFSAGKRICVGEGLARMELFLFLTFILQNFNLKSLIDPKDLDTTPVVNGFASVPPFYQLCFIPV
CYP2C9 act = increases human cytochrome P450 2C9 activity | recombinant CYP2C9, luciferin-H conversion, luminescence; stronger effect = higher value; factor 1 = untreated enzyme, 0 = blocked | activation factor at 5 µM | 1.4% of 96,000 active | P11712;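 active = activation factor of 2 or more for CYP2C9 at a 5 µM dose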;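 note: 0 = sulfaphenazole-blocked wells and 1 = vehicle-only wells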
CYP2C9 inh = human CYP2C9 inhibition. P11712. CYP2C9 Supersomes, luciferin-H conversion, luminescence. inhibition, % at 5 µM. 20% of 96,000 active;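 active = blocking of liver enzyme CYP2C9 beyond about 50% at 5 µM, limit read from the data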
sEH act = soluble epoxide hydrolase (human) activation; P34913; purified human sEH enzymatic activity, activator screen; activation, % at 2 µM; 0.04% of 91,000 active; in the data active = activation above about 37%
CYP2C19 act = increases human CYP2C19 enzyme activity; P33261; recombinant CYP2C19, luciferin-H EGE luminescence; stronger effect = higher value; 0 = fully inhibited enzyme, 1 = untreated enzyme; activation factor at 5 µM; 96,000 tested, under 10 active; AID 1025;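 active = activation factor of at least 2 at 5 µM in the primary screen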;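 note: 0 = wells with 2.5 mM tranylcypromine and 1 = vehicle-only wells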
sEH inh = blocks human soluble epoxide hydrolase activity; P34913; recombinant human sEH enzymatic activity assay; inhibition, % at 2 µM; 0.34% of 91,000 active; AID 707; in the data active = inhibition above about 80%
* = called active by the depositor; . = no result shown. Compounds with a hit are over-represented: about 27% of the library has one in this group of screens.

SMILES | CYP2C19 inhib | CYP2C9 act | CYP2C9 inh | sEH act | CYP2C19 act | sEH inh
COc1ccccc1NC(=O)N1CCn2c(nc3ccccc32)C1 | 22 | 0.9 | 10 | 9 | 0.8 | -8
CC(C)c1ccc(OC(=O)NCCO)cc1 | 49 | 1.1 | -10 | 13 | 0.5 | -15
N#Cc1c(SCC(=O)O)nc(N2CCCCC2)c2c1CCCC2 | -6 | 0.5 | 47 | 11 | 1.1 | -7
CN(C(=O)c1ccc(=O)[nH]c1)C1(C(=O)NC2CCCCC2)CCCCC1 | -11 | 1.1 | -8 | -10 | 1.1 | 10
Nc1nc(NC(=O)Cc2ccccc2)nn1-c1ccccc1 | 28 | 0.9 | 11 | . | 0.7 | .
O=C(Nc1c(F)cccc1F)c1cnc(N2CCN(c3ccccn3)CC2)c2ccccc12 | 36 | 0.4 | 65* | 7 | 0.6 | -6
CCC(C)(C)NC(=O)C(c1ccc(F)cc1)N(Cc1ccco1)C(=O)c1cnccn1 (stereo not given) | -6 | 1.1 | -9 | 16 | 1.1 | -16
CCOC(=O)C1=C(c2cccc(F)c2)NC(=S)NC1C (stereo not given) | 72* | 0.9 | 6 | -4 | 0.3 | 6
C=CCn1c(SCC(=O)c2cc(C)n(Cc3cccs3)c2C)nnc1-c1ccncc1 | 44 | 0.6 | 36 | . | 0.6 | .
CCC(Cc1ccccc1)NC(=O)C1CCN(S(=O)(=O)c2c(C)noc2C)CC1 (stereo not given) | -20 | 0.9 | 11 | -10 | 1.2 | 8
Cc1cccc(OCCCCc2c(C)n[nH]c2C)c1C | 88* | 0.3 | 74* | 5 | 0.1 | -4
COc1ccccc1CN1CC(C(=O)NCc2cccnc2)CC1=O (stereo not given) | 8 | 1 | 1 | -2 | 0.9 | 6
CCC(Sc1nc2n[nH]c(C)c2c(=N)n1-c1cccc(Cl)c1)C(=O)NCCOC (stereo not given) | 35 | 0.4 | 65* | . | 0.7 | .
O=[N+]([O-])c1ccc(C2CCCC/C2=N\OCc2cccc(F)c2)c([N+](=O)[O-])c1 (stereo not given) | 32 | 0.7 | 30 | 19 | 0.7 | -16
CC(C)OC(=O)c1c(NC(=O)c2cccs2)sc2c1CCCC2 | -4 | 0.3 | 74* | . | 1 | .
O=C(CCSc1ccccc1)NC1CCCC1 | 83* | 0.9 | 6 | . | 0.2 | .
CCCCn1c2c(c3ccccc31)CCc1nonc1-2 | -5 | 1 | 0 | 1 | 1.1 | -2
Cc1ccc(-c2nc(N/N=C/c3cccnc3)c3ccccc3n2)cc1 | 96* | 0.2 | 82* | -2 | 0 | -1
CCOC(=O)Cn1nc(C)n(-c2ccc(C)cc2)c1=O | -7 | 1 | -2 | 0 | 1.1 | 3
CC(=O)Nc1ccc(NS(=O)(=O)c2ccc3ccccc3c2)cc1 | 99* | 0.3 | 75* | 7 | 0 | -5
O=C(CSc1nnc(-c2ccc(O)cc2)n1Cc1ccco1)N1CCc2ccccc2C1 | 62* | 0.5 | 50* | -3 | 0.4 | 5
COc1ccc2nc(NC(=O)C3CCN(S(=O)(=O)c4cccs4)CC3)sc2c1 | 84* | 0.3 | 67* | 7 | 0.2 | -10
O=C(NCCC1=CCCCC1)c1ccc(=O)oc1 | 56* | 0.9 | 14 | 2 | 0.4 | -3
O=C1CC(c2ccccc2)CCc2sccc2N1 (stereo not given) | 66* | 0.7 | 26 | 18 | 0.3 | -23
CC(NC(=O)C(c1ccccc1)c1ccccc1)C(=O)O (stereo not given) | -6 | 0.9 | 11 | . | 1.1 | .
SMILES | CYP2C19 inhib | CYP2C9 act | CYP2C9 inh | sEH act | CYP2C19 act | sEH inh
O=C(NCC(=O)N(c1ccccc1)C(C(=O)NCC1CCCO1)c1ccccc1)c1ccco1 (stereo not given) | 14 | 1.2 | -18 | 18 | 0.9 | -16
Cc1nn(-c2ccccc2)c(C)c1NS(=O)(=O)c1ccccc1 | 96* | 0.1 | 91* | . | 0 | .
COc1ccc(/C=N/NC(=O)CC(=O)NCCc2ccccc2)cc1OC | 33 | 0.9 | 8 | 9 | 0.7 | -10
COc1ccc(-n2c(SCC(=O)Nc3ccccc3)nnc2-c2ccoc2C)cc1 | . | . | . | 8 | . | -7
O=C1C2CC=CCC2C(=O)N1c1cccc(OS(=O)(=O)c2ccc3ccccc3c2)c1 (stereo not given) | 3 | 1.6 | -63 | -7 | 1 | 9
O=C(CC(C(=O)N1CCc2ccccc21)n1ccnc1)NCc1ccccc1 (stereo not given) | 100* | 0.3 | 73* | 8 | 0 | -8
CCc1cccc(OCCCCNCCOC)c1 | 2 | 1 | 4 | 8 | 1 | -8
CCC1CCCCN1Cc1ccc(OC)c(C)c1 (stereo not given) | 12 | 1 | 4 | 2 | 0.9 | -4
COCCNC(=O)COc1ccc(C)cc1C | 67* | 0.9 | 9 | 0 | 0.3 | -2
CCOc1ccc(/C(O)=C2\C(=O)C(=O)N(CCOCCO)C2c2ccccc2OC)cc1 (stereo not given) | -14 | 1 | -5 | 4 | 1.1 | -4
COc1ccc(CCN2C(=O)C3C4CC(C5C(C(=O)O)=NOC45)C3C2=O)cc1OC (stereo not given) | 8 | 1.1 | -9 | 4 | 0.9 | -1
CCN(CC)C(=O)c1ccc(NS(=O)(=O)c2ccccc2)cc1 | 82* | 0.2 | 77* | -3 | 0.2 | 2
CC(=O)Nc1ccc(S(=O)(=O)N2CCN(S(=O)(=O)N3CCCCCC3)CC2)cc1 | 6 | 1 | 1 | 6 | 0.9 | 0
O=C(CN1CCN(c2ccccn2)CC1)NC(=O)NC1CCCCC1 | 10 | 0.6 | 44 | . | 0.9 | .
COc1ccc(-n2c(SC(CN3CCCCC3)CN3CCCC3=O)nc3ccccc3c2=O)cc1 (stereo not given) | 61* | 0.3 | 65* | -10 | 0.4 | 10
O=C(NCC(F)(F)F)N1CCOCC1 | -19 | 1.2 | -19 | -4 | 1.2 | 6
CCc1nc(SCC(=O)Nc2cc(C)on2)c2c(C)c(C)sc2n1 | 0 | 0.9 | 8 | . | 1 | .
COc1ccc(NCc2cc3ccccc3[nH]c2=O)cc1 | 82* | 0.7 | 29 | 11 | 0.2 | -9
COc1cccc(C(=O)N2CCN(Cc3ccccc3C(F)(F)F)CC2)c1 | 95* | 0.6 | 37 | . | 0.1 | .
CCOC(=S)NC(=O)c1sc2ccccc2c1Cl | 4 | 0.1 | 90* | -3 | 1 | 1
Cc1ccc(C(=O)CSc2n[nH]c(C)n2)cc1 | 52* | 1.1 | -15 | 4 | 0.5 | -4
Cc1cc(C)n(-c2nnc(C)n2NS(C)(=O)=O)n1 | -7 | 1.2 | -25 | -8 | 1.1 | 7
CCc1nnc(NC(=O)CSc2nc3ccccc3s2)s1 | 19 | 0.4 | 58* | 3 | 0.8 | 0
